# Measurements published in PubChem BioAssay.
# Unmarked numbers belong to inactive results. A call without a number means that no potency is given here. For some of these results: Potency and affinity values are given separately. Activity calls are given as the source filed them. Unless noted, the rule behind the calls is not given here.
# Legend:
# [1] = antimalarial activity against Dd2 strain (AID 2302;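 active = growth inhibition above 50% at the single 2 µM test dose, taken to imply half-maximal potency below 2 µM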); settings: P. falciparum Dd2 in RBCs, LDH growth readout, 72 h; at 2 µM; hits give high values
# [2] = human hepatoma cell viability loss – ATP luminescence, cytotoxicity control for P. falciparum antimalarial project, primary screen (AID 2303;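 active = inhibition above 50%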); settings: HepG2 viability, 24-48 h, at 10 µM, hits give high values
# [3] = molecular target: L-lactate dehydrogenase (Plasmodium falciparum (isolate CDC / Honduras)) (UniProt Q27743); experiment: PfLDH activity inhibition – cell lysate, 3D7 strain, counter-screen for P. falciparum growth inhibition project (AID 2304); settings: P. falciparum 3D7 crude extract, LDH APAD/NBT absorbance; at 2 µM; hits give high values
# Sequence of L-lactate dehydrogenase (Plasmodium falciparum (isolate CDC / Honduras)) (Q27743 whole entry, looked up): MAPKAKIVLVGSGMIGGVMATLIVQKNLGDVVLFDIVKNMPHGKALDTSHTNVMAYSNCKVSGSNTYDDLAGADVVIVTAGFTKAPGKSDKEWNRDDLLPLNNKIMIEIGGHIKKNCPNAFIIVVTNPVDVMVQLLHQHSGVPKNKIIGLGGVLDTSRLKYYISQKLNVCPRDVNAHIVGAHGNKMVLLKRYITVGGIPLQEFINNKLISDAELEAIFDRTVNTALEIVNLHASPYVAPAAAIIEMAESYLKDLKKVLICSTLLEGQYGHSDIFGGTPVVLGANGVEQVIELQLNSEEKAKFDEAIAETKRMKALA
# [4] = inhibition of 3D7 malaria parasite growth – strain 3D7 (AID 2306); settings: P. falciparum 3D7 erythrocytic growth, LDH absorbance, 72 h; at 2 µM; hits give high values
# [5] = molecular target: Calcium-dependent protein kinase 1 (Plasmodium falciparum (isolate 3D7)) (UniProt P62344); experiment: PfCDPK1 kinase inhibitors, biochemical, TCAMS library (AID 1159585; cut-off not given, nearly all actives have IC50 up to about 0.98 µM;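 note: inhibitors leave more ATP so luminescence rises with inhibition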); settings: recombinant PfCDPK1, Kinase-Glo ATP depletion luminescence
# Sequence of Calcium-dependent protein kinase 1 (Plasmodium falciparum (isolate 3D7)) (P62344 whole entry, looked up): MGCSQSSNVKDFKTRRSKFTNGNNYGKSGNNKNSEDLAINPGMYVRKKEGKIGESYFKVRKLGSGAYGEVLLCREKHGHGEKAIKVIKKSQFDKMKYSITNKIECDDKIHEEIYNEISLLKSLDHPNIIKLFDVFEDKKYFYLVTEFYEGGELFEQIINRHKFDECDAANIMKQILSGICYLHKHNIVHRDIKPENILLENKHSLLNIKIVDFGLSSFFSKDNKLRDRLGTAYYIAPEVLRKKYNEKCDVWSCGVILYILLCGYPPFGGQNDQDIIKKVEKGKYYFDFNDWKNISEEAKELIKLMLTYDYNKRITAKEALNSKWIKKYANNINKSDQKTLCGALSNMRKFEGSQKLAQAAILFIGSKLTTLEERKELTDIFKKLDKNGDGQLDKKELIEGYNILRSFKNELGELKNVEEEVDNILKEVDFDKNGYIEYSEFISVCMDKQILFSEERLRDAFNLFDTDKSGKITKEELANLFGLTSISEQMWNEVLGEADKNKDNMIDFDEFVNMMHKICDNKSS
# [6] = molecular target: Plasmodium falciparum protein kinase 6 (PK6, PF3D7_1337100) (UniProt Q8IDW1); experiment: PfPK6 kinase inhibitors, biochemical, TCAMS library (AID 1159586); settings: recombinant PfPK6, Kinase-Glo ATP depletion luminescence
# Sequence of Plasmodium falciparum protein kinase 6 (PK6, PF3D7_1337100) (Q8IDW1 1-305): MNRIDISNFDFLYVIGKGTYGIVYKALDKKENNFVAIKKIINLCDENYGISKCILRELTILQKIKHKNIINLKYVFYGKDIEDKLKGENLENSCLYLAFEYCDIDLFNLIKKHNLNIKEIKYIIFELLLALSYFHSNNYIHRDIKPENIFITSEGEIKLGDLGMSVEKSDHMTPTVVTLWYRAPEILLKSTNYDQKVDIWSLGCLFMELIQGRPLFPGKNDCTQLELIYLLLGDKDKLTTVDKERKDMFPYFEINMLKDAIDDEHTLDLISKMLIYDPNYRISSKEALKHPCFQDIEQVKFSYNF
# [7] = molecular target: Protein kinase 7 (PK7), Plasmodium falciparum 3D7 (PF3D7_0213400) (UniProt Q7YTF7); experiment: inhibition of Plasmodium PK7 catalytic activity – biochemical, TCAMS antimalarial set, Kinase-Glo luminescence (AID 1159587); settings: recombinant PfPK7, Kinase-Glo ATP depletion luminescence
# Sequence of Protein kinase 7 (PK7), Plasmodium falciparum 3D7 (PF3D7_0213400) (Q7YTF7 1-343): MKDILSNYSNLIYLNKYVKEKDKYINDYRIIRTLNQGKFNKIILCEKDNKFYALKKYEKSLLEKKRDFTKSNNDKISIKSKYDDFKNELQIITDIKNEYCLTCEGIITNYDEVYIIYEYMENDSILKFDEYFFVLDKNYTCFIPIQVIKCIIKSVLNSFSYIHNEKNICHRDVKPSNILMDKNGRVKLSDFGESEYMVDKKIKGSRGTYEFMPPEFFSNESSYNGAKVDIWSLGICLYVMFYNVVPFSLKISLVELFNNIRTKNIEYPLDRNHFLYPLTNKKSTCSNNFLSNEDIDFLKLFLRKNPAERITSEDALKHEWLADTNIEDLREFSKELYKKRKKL
# [8] = molecular target: Calcium-dependent protein kinase 4 (Plasmodium falciparum (isolate 3D7)) (UniProt Q8IBS5); experiment: PfCDPK4 kinase inhibitors, biochemical, TCAMS library (AID 1159588; cut-off not given, nearly all actives have IC50 up to about 0.91 µM); settings: recombinant PfCDPK4, Kinase-Glo ATP depletion luminescence
# Sequence of Calcium-dependent protein kinase 4 (Plasmodium falciparum (isolate 3D7)) (Q8IBS5 whole entry, looked up): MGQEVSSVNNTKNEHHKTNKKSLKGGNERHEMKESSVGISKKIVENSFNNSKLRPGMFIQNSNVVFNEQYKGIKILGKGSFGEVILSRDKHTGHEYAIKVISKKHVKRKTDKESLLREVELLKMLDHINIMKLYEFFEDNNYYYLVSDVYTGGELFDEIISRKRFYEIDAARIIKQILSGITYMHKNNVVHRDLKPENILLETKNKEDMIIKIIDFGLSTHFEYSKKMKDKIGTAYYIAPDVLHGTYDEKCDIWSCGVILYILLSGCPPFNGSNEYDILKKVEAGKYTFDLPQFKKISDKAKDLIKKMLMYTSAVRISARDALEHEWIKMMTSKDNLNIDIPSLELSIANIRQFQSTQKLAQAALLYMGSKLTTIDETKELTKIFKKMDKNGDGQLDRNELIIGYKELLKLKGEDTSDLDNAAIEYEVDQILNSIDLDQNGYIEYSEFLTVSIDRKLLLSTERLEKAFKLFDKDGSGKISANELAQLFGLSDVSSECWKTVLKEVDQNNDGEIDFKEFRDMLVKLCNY
SMILES,growth inhibition [1],inhibition [2],inhibition [3],growth inhibition [4],outcome [5],outcome [6],outcome [7],outcome [8]
O=C(NCCCCN1CCC(c2c[nH]c3ccccc23)CC1)c1sc(-c2ccc(C(F)(F)F)cc2)nc1CO,3%,34%,0%,94% (active),inactive,inactive,inactive,inactive
Cc1ccc(C)c(C2CCN(CCCCNC(=O)c3ccc(NC(=O)c4ccc(Cl)cc4)cc3)CC2)c1,13%,15%,7%,94% (active),inactive,inactive,inactive,inactive
CN1CCCN(Cc2ccc(-c3cccc(NC(=O)c4cccc(F)c4)c3)cc2)CC1,12%,28%,-3%,91% (active),inactive,inactive,inactive,inactive
Cc1cc(NN=Cc2ccc(Cl)cc2)c2cc(C(F)(F)F)ccc2n1,32%,0%,-5%,91% (active),inactive,inactive,inactive,inactive
CCCCN=C(N)Nc1ccc(OCCCOc2ccc(NC(N)=NCCCC)cc2)cc1,97% (active),15%,4%,96% (active),inactive,inactive,inactive,inactive
FC(F)(F)c1cnc(Sc2nnc(-c3ccncc3)o2)c(Cl)c1,96% (active),10%,1%,96% (active),inactive,inactive,inactive,inactive
NC1CCCN(Cc2ccc(-c3ccc(-c4nc5ccccc5[nH]4)s3)cc2)C1 (stereo not given),99% (active),40%,-2%,102% (active),inactive,inactive,inactive,inactive
COc1ccc2nccc([C@@H](O)CN3CCC(NC(=O)c4ccc5cc[nH]c5c4)CC3)c2c1,23%,21%,-6%,91% (active),inactive,inactive,inactive,inactive
Cc1cccc2[nH]c(-c3cccc(-c4cccc(NC(=O)c5ccoc5)c4)c3)nc12,71% (active),19%,-4%,99% (active),inactive,inactive,inactive,inactive
CC(Cc1ccc(CN2CCN(Cc3ccccc3)CC2)cc1)NCC(O)c1cccc(C(F)(F)F)c1 (stereo not given),98% (active),51% (active),-7%,97% (active),inactive,inactive,inactive,inactive
CCOC(=O)CCCOc1c(OC)cc(Cc2cnc(N)nc2N)cc1OC,7%,10%,8%,96% (active),inactive,inactive,inactive,inactive
c1cc(C2=N[C@H]3CCCC[C@@H]3N2)ccc1OCCCOc1ccc(C2=N[C@@H]3CCCC[C@H]3N2)cc1,64% (active),-7%,-3%,99% (active),inactive,inactive,inactive,inactive
O=C1NC(=O)C(c2ccc(Cl)cc2)=C1Nc1cccc(S(=O)(=O)C(F)(F)F)c1,51% (active),1%,-2%,99% (active),inactive,inactive,inactive,inactive
Cc1ccc(-n2nc3ccc(NC(=O)c4ccc([N+](=O)[O-])o4)cc3n2)cc1C,95% (active),20%,-3%,94% (active),inactive,inactive,inactive,inactive
Cc1cccc2[nH]c(-c3cccc(-c4ccc(CNCCc5ccncc5)cc4)c3)nc12,100% (active),40%,-2%,100% (active),inactive,inactive,inactive,inactive
COc1ccc(-c2cc(C(=O)Nc3ccc4nc(-c5ccccc5)[nH]c4c3)[nH]n2)cc1,78% (active),77% (active),3%,90% (active),inactive,inactive,inactive,inactive
CN1CCN(CCCN(Cc2ccc(-c3cccc(CNCc4ccc5c(c4)OCO5)c3)cc2)C(=O)NCCc2ccccc2)CC1,85% (active),36%,3%,98% (active),inactive,inactive,inactive,inactive
CCOC(=O)c1ccc(-n2c(C)cc(C=C3SC(=Nc4ccccc4)N(C4CCCC4)C3=O)c2C)cc1,61% (active),2%,0%,98% (active),inactive,inactive,inactive,inactive
O=C(Nc1ccon1)c1cc(-c2cccnc2)nc2ccc(Br)cc12,77% (active),7%,-3%,99% (active),inactive,inactive,inactive,inactive
CCc1ccc(CN(CCCOc2cccc(CC(=O)NCc3cnc[nH]3)c2)Cc2ccc(-n3ccnc3)cc2)cc1,28%,1%,-2%,99% (active),inactive,inactive,inactive,inactive
